Giardia FBPA inh: qHTS Assay for Inhibitors of Fructose-1,6-bisphosphate Aldolase from Giardia Lamblia; 290,000 tested, 0.71% active; purified Giardia FBPA; A8B2U2; Potency, µM (doses to about 59.6 µM), inactives show at the top dose activity, negative = inhibition, hits mostly inhibitors; AID 2451, 2010; further: potency means the concentration at half of the fitted maximal effect; nearly all actives have a fitted effect of over 55% in size
Target sequence (A8B2U2 whole entry, looked up): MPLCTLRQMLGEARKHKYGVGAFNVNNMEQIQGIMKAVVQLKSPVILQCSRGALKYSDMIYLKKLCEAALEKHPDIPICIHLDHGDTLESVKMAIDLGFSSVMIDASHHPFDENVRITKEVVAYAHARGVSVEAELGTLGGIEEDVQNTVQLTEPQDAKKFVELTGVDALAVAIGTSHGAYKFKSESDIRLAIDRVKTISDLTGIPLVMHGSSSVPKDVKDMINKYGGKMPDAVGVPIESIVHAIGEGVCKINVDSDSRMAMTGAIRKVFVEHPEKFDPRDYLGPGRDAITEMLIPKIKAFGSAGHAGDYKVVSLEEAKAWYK
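Giardia FBPA (40 nM reagent) was preincubated 10 min at RT with compound (up to 57.5 uM final), then substrate plus GAPDH/TPI/NAD/arsenate coupling system with diaphorase/resazurin was added; resorufin fluorescence (525/598 nm) was read after 20 min.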
HCMV antiviral: qHTS Assay for inhibitors of the human cytomegalovirus (HCMV); HFF cells, HCMV-luciferase reporter, 72 h; stronger effect = lower value; activity change, negative = inhibition, % at 57.5 µM; 410,000 tested, 4.5% active; in the data active means activity change below about -60%; inconclusive means no clear call, values can overlap the other calls; inactive means above about -39%
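After 16 h attachment at 37C, HFF cells received test compound and HCMV-luciferase (1 PFU/cell); reporter luminescence read 72 h later, data normalized against buffer-only and known inhibitor Salinomycin.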
HCV inhibitor: qHTS Assay for Inhibitors of Hepatitis C Virus (HCV) | Huh7.5.1 HCVcc-Cre infection, luciferase reporter, 44 h | Potency, µM (top dose mostly 41.8 µM), for the others: top-dose activity change, negative = inhibition, hits mostly inhibitors | 340,000 tested, 3.4% active | AID 651820, 2012; further: potency means the concentration at half of the fitted maximal effect
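Infectious HCV cell culture screen: compound-treated cells (1,000/well, pre-plated 4 h) are infected with HCVcc-Cre at roughly 0.5 moi and grown 44 h. Infection is quantified by luciferase signal after 15 min substrate incubation at room temperature.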
Marburg entry inh: qHTS for inhibitors of binding or entry into cells for Marburg Virus; 300,000 tested, 1.8% active; Potency, µM (series often up to 37.8 µM), inactives show at the highest dose activity change, negative = inhibition, usual class: inhibitors; Marburg virus pseudotyped entry inhibition, cell reporter; calls by dose curve; tested in HEK293 cells; further: potency means the concentration at half of the fitted maximal effect
FMDV antiviral: High Throughput Screening for Foot and Mouth Disease Virus Antivirals | FMDV antiviral cell-based qHTS | Potency, µM (highest dose often 57.9 µM), for the others: at the top dose activity change, negative = inhibition, hits mostly inhibitors | 410,000 tested, 1.2% active | AID 1159524, 2015; calls by dose curve; tested in HEK293T cells; further: read-out not given here; potency means the concentration at half of the fitted maximal effect; nearly all actives have a fitted effect of over 45% in size
LASV entry inh: qHTS for Inhibitors of binding or entry into cells for Lassa Virus | Lassa virus pseudotype entry inhibition, cell reporter | Potency, µM (top dose mostly 37.9 µM), for the others: top-dose activity change, negative = inhibition, most hits filed as inhibitors | 300,000 tested, 1.2% active | AID 540256, 2011; calls by dose curve; tested in HEK293 cells; further: potency means the concentration at half of the fitted maximal effect; nearly all actives have a fitted effect of over 50% in size
The depositor's hits bear a star; ? = inconclusive; / = not tested or not shown; + = active, no number; [ ] = remark or other dose. In the library only some 8.3% were active in any assay of this set; here they are far more common. Unless noted, the call rests on the fitted dose curve; in most records, active means well fitted curve in the direction sought with a large enough effect; inconclusive means small, poorly fitted or top-dose-only effect, or another doubt; inactive means no such curve, though single readings can be large; an effect the other way counts as inactive or inconclusive. On the % scale 0 is the no-effect control and ±100 the full control effect.

SMILES	Giardia FBPA inh	HCMV antiviral	HCV inhibitor	Marburg entry inh	FMDV antiviral	LASV entry inh
COc1ccc(CCC(=O)Nc2ccc(Cl)c(S(=O)(=O)N3CCCC3)c2)cc1	-0.4%	-102.5*	5.62µM*	/	-28.3%	/
COc1ccc(/C=C2\SC(=S)N(CCC(=O)Nc3ccc(C(=O)O)cc3)C2=O)cc1	-1.6%	18.5	10.0%	/	49.2%	/
COc1ccc(C)cc1S(=O)(=O)NCCC1=CCCCC1	3.5%	31.5	35.5µM*	20.5%	64.3%	1.7%
COc1cc(CCC(=O)Nc2ccc(C)c(S(=O)(=O)N3CCCCCC3)c2)cc(OC)c1OC	/	-70.0*	7.94µM*	?	17.8µM*	?
NS(=O)(=O)c1ccc(N=Nc2ccc(=O)[nH]c2O)cc1	5.61µM*	-36.4	13.3%	3.9%	3.9%	11.1%
C=CCn1c(=N)n(CC(=O)c2ccc(Br)cc2)c2ccccc21	-5.2%	51.1	-5.1%	?	?	-28.3%
Cc1sc2nc(SCC(=O)Nc3ccc(Cl)c(C(=O)O)c3)[nH]c(=O)c2c1C	/	0.0	0.6%	12.6µM*	-15.6%	?
CCC(C)n1c(SCc2ccc([N+](=O)[O-])cc2)nc2ccsc2c1=O (centres undefined)	2.1%	-22.6	10µM*	12.6µM*	?	?
C=CCn1c(=NC(=O)c2ccc(S(=O)(=O)N3CCc4ccccc4C3)cc2)sc2cc(S(N)(=O)=O)ccc21	3.3%	-65.1*	?	?	0.7%	?
O=[N+]([O-])c1cc(Cl)cc2c1nc(NCCO)c1ccccc12	-1.9%	-94.9*	2µM*	?	-7.2%	-9.1%[46.1 µM]
O=C(c1cnccn1)N1CCC[C@@]2(CCN(Cc3ccccc3)C2)C1	-5.2%	/	/	/	2.8%	/
COCCn1c(=NC(=O)c2ccc(S(=O)(=O)N3CCc4ccccc4C3)cc2)sc2cc(S(N)(=O)=O)ccc21	-4.6%	-19.4	1.4%	13.7%	5.9%	3.5%
O=C(NNc1c2ccccc2nc2ccccc12)c1cccc(O)c1	-5.7%	-60.8*	?	?	0.0%	-9.0%
COC(=O)[C@@H]1CC[C@H](C)[C@@H](c2ccc(C)cc2)N1C(=O)c1ccc(/C=N\O[C@@H](C)c2cc(-c3c(C)cc(C)cc3C)no2)cc1	-0.1%[12.9 µM]	/	/	/	/	/
CN1CCc2cc(O)c(O)cc2C1Cc1ccc(O)c(O)c1 (centres undefined)	-27.3%	/	/	/	/	/
COc1ccc(-c2c[n+](CC(=O)OC3CC(C)CCC3C(C)C)c3n2CCC3)cc1 (centres undefined)	3.3%	-99.7*	?	/	12.6µM*	/
CS(=O)(=O)N1CCc2cc(C(=O)Nc3cccc(F)c3)ccc21	/	67.4	/	?	19.1%	5.6%[46.1 µM]
CC1(C(=O)Nc2ccc3nc[nH]c3c2)CCN1C(=O)C/C=C/c1ccccc1 (centres undefined)	/	?	/	/	-19.2%	/
O=c1oc2ccccc2cc1-c1cn2cc(Cc3ccc(Br)cc3)sc2n1	/	19.5	/	?	51.3%	-1.1%[46.1 µM]
CC(=O)c1cccc(NC(=S)N2CCN(CCN3C(=O)c4cccc5cccc(c45)C3=O)CC2)c1	1.6%	-79.5*	?	?	-12.3%	3.9%[46.1 µM]
C#CCN(C[C@@H]1[C@@H](OC(=O)NCc2ccco2)[C@@H](OC(=O)NCc2ccco2)Cn2c(=O)n(CCCCCC)c(=O)n21)S(=O)(=O)c1ccc(C)cc1	/	-74.2*	/	/	28.2µM*	/
COc1ccc(C(=O)NC(C(=O)NCC2(N3CCCCC3)CCCCC2)C(C)C)cc1 (centres undefined)	/	-76.4*	19.5%	/	-18.3%	/
CC(=O)OCC1(C)CN(c2ccccc2)N(C(C)=O)C1=O (centres undefined)	-8.3%	?	-8.8%	/	2.6%	/
O=C(CCC1N=C2c3ccccc3N=C(SCC(=O)Nc3ccc(F)cc3)N2C1=O)NCc1ccco1 (centres undefined)	/	28.6	/	/	0.0%	-1.4%[46.1 µM]
CCC(O)CNC(=O)NC(=C(Cl)Cl)c1ccc(C)c(F)c1 (centres undefined)	0.2%	-80.5*	15.8µM*	/	?	/
CSc1ccc(C2NN=C(c3ccccc3)S2)cc1 (centres undefined)	/	19.2	-3.1%	2.82µM*	?	6.31µM*
COc1cc(C(=O)N=c2sccn2C)c([N+](=O)[O-])cc1OC	/	-8.6	-3.3%	6.5%[46.1 µM]	9.1%	17.1%[46.1 µM]
CC1CCCN(CCCNC(=O)c2cc(Sc3ccc(F)cc3)nc3ccccc23)C1 (centres undefined)	/	-71.3*	/	/	-15.2%	-17.4%[46.1 µM]
COc1ccc(S(=O)(=O)Nc2ccc3c(c2)OCCO3)cc1Cl	8.9%	-15.8	11.2µM*	-15.8%	6.3%	-6.4%
CCCCCN(CCCCC)C(=O)C(CCC(=O)O)NC(=O)c1ccc(Cl)c(Cl)c1 (centres undefined)	4.7%	-60.7*	14.4%	?	-11.1%	-1.2%

Screening data deposited in PubChem BioAssay by National Center for Advancing Translational Sciences (NCATS).
